# From PubChem BioAssay
# Calls of active or inactive are those of the source.
# What was measured:
# [1] = target: Albumin (Bos taurus) (UniProt P02769); assay: compounds binding labelled BSA control protein – biochemical, small-molecule microarray, Alexa647 label, 635/667 nm fluorescence, artefact control for SMM control protein annotation, profiling panel (AID 1118); conditions: BSA-A647 binding, fluorescence 635 nm, higher = more signal;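 also: score merges 667 nm emission intensity and signal-to-noise per printed compound spot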
# [2] = probe aXIP binding to arrayed compounds – biochemical, NeuroSMM set, 635/667 nm fluorescence, primary screen (AID 1119); conditions: small-molecule microarray, higher = more signal, called active from +8 up or from −8 down;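 also: probe is the protein aXip251-270 applied at 1 µg/mL to compound-printed slides; binding of probe to printed compounds measured as 667 nm fluorescence plus signal to noise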
# [3] = probe aNOTCH3 binding on compound microarray – biochemical, small-molecule microarray, 635/667 nm fluorescence, primary screen (AID 1120); conditions: higher = more signal;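 also: probe is a biotin-tagged antibody raised against NOTCH3 rather than NOTCH3 protein; score merges spot fluorescence near 667 nm with spot signal to noise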
# [4] = probe aNOTCH2 binding on compound microarray – biochemical, small-molecule microarray, 635/667 nm fluorescence, primary screen (AID 1121); conditions: higher = more signal;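 also: score merges feature fluorescence read at 667 nm with its signal to noise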
# [5] = target: Carbonic anhydrase 2 (Homo sapiens) (UniProt P00918); assay: compounds binding carbonic anhydrase 2 – biochemical, small-molecule microarray, Alexa647-labelled CAII, profiling panel (AID 1122); conditions: CAII-A647 binding fluorescence, higher = more signal
# [6] = COS7 lysate on small-molecule microarray, probe aHis, 635 nm (AID 1123); conditions: COS7 cell lysate, fluorescence, higher = more signal;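 also: z-score combines 667nm fluorescence intensity with signal-to-noise per printed compound spot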
# [7] = probe aLAP1 signal on lysate-treated microarray – cell lysate, small-molecule microarray, COS7 lysate, primary screen (AID 1124); conditions: probe aLAP1, fluorescence, higher = more signal;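 also: lysate comes from COS7 cells expressing LAP1 and is applied at 0.3 µg/mL; score merges spot fluorescence near 667 nm with signal-to-noise over triplicate slides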
# [8] = tested on: Sam68 (KHDRBS1); assay: compounds binding KHDRBS1 protein – biochemical, small-molecule microarray, 635 nm fluorescence, primary screen (AID 1125); conditions: higher = more signal;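 also: score merges 667 nm channel intensity with signal to noise over triplicate slides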
# [9] = tested on: Chordin-like protein 2 (CHRDL2); assay: compounds binding chordin-like 2 – biochemical, small-molecule microarray, 635 nm fluorescence, primary screen (AID 1126); conditions: fluorescence 635 nm, higher = more signal;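 also: printed compound slides probed with Chrdl2 protein at 4 µg/mL for 1 h at 4 C; score merges 667 nm emission intensity with signal to noise over three replicate slides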
# [10] = target: Concanavalin-A (Canavalia ensiformis) (UniProt P02866); assay: compounds binding concanavalin A lectin – biochemical, small-molecule microarray, Alexa647 label, 635 nm, artefact control for SMM control protein annotation, primary screen (AID 1127); conditions: ConA-A647 binding fluorescence, higher = more signal;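 also: z combines 667 nm emission intensity with signal-to-noise across three replicate slides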
# [11] = compounds binding Alexa647 anti-His antibody – biochemical, small-molecule microarray, 635 nm fluorescence, artefact control for SMM control protein annotation, primary screen (AID 1128); conditions: higher = more signal;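 also: score merges feature fluorescence with signal-to-noise for each printed compound spot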
# [12] = tested on: Human papillomavirus type 1a E7 protein (residues 1-88); assay: HPV1a E7 small-molecule binders, primary screen, biochemical, small-molecule microarray, residues 1-88, 635 nm (AID 1129); conditions: small-molecule microarray binding, fluorescence 635 nm; higher = more signal
# [13] = target: Focal adhesion kinase 1 (Homo sapiens) (UniProt Q05397); assay: PTK2 protein binding on printed compound slides – biochemical, small-molecule microarray, 635/667 nm fluorescence, BSA, DTT, primary screen (AID 1130); conditions: 635 nm fluorescence, higher = more signal;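 also: composite of spot emission at 667 nm and signal to noise over triplicate slides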
# [14] = tested on: Fibrinogen (Alexa647-labelled); assay: Alexa647-fibrinogen binding to printed small molecules – biochemical, small-molecule microarray, 635/667 nm fluorescence, artefact control for SMM control-protein annotation, profiling panel (AID 1131); conditions: fibrinogen-A647 binding fluorescence, higher = more signal;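 also: z-score merges 667 nm fluorescence with per-spot signal-to-noise over triplicate slides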
# [15] = target: Follistatin (Homo sapiens) (UniProt P19883); assay: FST protein binding to printed compounds – biochemical, small-molecule microarray, 635/667 nm fluorescence, primary screen (AID 1132); conditions: 635 nm fluorescence, higher = more signal
# [16] = target: Fibroblast growth factor 2 (Homo sapiens) (UniProt P09038); assay: basic fibroblast growth factor binding to printed compounds – biochemical, small-molecule microarray, 635/667 nm fluorescence, primary screen (AID 1133); conditions: FGF2, fluorescence 635/667, higher = more signal
# [17] = JC-1 mitochondrial potential readout, lung cancer cells – cell-based, A549, JC-1 fluorescence, basal, 24 h, 100 nL, profiling panel (AID 1138); conditions: higher = more signal;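 also: A549 lung adenocarcinoma cells under basal conditions with no added stimulus; test concentration not given here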
# [18] = tested on: Lefty1; assay: Lefty1 protein binding to printed compounds – biochemical, small-molecule microarray, 635/667 nm fluorescence, primary screen (AID 1139); conditions: fluorescence 635/667, higher = more signal
# [19] = tested on: wheat germ agglutinin (Triticum aestivum), Alexa647-labelled; assay: Alexa647-WGA lectin binding to printed small molecules – biochemical, small-molecule microarray, 635/667 nm fluorescence, artefact control for SMM control-protein annotation, profiling panel (AID 1140); conditions: WGA-A647 binding, 635 nm fluorescence, higher = more signal;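 also: score merges 667 nm feature emission with signal to noise over triplicate slides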
# [20] = target: Luciferin 4-monooxygenase (Photinus pyralis) (UniProt P08659); assay: inhibition of purified Photinus pyralis luciferase – biochemical, luminescence, purified enzyme, 2006 set, primary screen (AID 1141); conditions: purified firefly luciferase, SteadyGlo luminescence, 30 min; higher = more signal, called active from +8 up or from −8 down;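 also: cell-free assay with purified firefly luciferase at 100 ng per well in PBS; test concentration not given here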
# Luciferin 4-monooxygenase (Photinus pyralis), sequence (P08659 whole entry, looked up): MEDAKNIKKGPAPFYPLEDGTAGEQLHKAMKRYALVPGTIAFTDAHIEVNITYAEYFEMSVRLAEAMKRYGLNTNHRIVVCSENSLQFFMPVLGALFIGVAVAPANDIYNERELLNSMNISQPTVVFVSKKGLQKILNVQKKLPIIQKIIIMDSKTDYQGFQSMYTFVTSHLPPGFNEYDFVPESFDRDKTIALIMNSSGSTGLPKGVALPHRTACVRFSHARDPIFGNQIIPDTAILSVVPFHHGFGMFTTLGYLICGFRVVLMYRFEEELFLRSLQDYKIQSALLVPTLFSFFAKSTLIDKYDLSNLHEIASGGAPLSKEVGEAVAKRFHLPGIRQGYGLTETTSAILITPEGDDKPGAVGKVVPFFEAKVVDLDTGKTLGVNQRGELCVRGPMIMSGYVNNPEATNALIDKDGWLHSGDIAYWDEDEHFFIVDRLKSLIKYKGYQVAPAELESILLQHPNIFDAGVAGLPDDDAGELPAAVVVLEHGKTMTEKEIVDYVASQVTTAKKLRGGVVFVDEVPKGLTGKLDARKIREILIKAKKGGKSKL
# Concanavalin-A (Canavalia ensiformis), sequence (P02866 whole entry, looked up): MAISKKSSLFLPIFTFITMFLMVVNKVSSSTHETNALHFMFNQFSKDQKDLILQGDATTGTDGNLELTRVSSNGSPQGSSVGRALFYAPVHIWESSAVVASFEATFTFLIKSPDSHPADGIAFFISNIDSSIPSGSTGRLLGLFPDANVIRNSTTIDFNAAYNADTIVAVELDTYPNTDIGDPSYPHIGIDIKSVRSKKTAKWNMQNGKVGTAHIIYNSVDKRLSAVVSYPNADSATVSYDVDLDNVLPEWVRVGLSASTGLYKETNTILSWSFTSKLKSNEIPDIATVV
# Focal adhesion kinase 1 (Homo sapiens), sequence (Q05397 whole entry, looked up): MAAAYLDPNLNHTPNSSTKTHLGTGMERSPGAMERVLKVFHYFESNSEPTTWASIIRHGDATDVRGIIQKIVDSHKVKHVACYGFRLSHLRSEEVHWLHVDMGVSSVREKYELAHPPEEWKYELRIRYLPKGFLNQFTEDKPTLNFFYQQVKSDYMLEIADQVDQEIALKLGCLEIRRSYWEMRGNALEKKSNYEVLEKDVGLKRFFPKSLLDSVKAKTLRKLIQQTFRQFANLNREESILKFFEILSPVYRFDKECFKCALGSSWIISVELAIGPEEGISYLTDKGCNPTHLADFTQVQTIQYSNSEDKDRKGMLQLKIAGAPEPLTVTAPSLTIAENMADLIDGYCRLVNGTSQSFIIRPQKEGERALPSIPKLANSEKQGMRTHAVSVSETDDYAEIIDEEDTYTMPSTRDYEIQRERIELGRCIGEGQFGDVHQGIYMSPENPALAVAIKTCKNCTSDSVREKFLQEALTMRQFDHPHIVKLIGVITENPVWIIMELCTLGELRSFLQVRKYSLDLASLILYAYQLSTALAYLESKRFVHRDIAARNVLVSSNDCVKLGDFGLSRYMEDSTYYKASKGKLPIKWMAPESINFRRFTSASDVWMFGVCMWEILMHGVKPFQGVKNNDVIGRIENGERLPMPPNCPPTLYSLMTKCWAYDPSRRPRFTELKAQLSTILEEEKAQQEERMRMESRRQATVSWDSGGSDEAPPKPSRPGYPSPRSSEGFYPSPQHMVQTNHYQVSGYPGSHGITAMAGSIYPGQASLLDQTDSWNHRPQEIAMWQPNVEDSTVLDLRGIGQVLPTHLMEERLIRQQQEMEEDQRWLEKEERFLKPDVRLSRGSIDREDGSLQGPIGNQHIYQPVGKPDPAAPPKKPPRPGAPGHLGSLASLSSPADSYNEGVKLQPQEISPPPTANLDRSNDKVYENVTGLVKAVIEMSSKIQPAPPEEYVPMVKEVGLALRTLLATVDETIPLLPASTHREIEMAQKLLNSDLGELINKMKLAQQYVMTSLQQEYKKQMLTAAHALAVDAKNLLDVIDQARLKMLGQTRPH
# Albumin (Bos taurus), sequence (P02769 whole entry, looked up): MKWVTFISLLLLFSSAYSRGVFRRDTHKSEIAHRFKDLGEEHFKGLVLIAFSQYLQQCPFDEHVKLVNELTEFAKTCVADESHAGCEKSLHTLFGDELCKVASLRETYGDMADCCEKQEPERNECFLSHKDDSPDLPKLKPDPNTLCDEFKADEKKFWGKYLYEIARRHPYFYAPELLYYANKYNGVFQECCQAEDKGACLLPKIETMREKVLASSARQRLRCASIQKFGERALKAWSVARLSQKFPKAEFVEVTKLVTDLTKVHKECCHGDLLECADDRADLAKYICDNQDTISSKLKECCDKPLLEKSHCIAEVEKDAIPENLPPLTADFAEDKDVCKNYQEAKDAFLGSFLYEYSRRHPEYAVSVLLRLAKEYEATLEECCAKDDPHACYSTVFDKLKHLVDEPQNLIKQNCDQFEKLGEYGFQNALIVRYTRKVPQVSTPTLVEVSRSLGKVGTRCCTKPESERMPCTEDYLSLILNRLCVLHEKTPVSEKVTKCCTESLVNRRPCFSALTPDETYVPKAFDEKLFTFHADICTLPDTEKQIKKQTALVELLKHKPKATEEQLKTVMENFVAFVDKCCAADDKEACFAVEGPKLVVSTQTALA
# Follistatin (Homo sapiens), sequence (P19883 whole entry, looked up): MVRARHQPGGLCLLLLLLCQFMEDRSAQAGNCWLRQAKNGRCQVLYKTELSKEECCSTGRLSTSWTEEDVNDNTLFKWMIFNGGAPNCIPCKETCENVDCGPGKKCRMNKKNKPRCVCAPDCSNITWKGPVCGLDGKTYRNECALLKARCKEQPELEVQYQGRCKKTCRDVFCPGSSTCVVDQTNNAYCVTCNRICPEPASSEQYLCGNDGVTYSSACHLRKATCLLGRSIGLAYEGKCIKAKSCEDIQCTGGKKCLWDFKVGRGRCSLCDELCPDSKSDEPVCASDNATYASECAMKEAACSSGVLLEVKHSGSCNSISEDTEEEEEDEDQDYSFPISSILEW
# Fibroblast growth factor 2 (Homo sapiens), sequence (P09038 whole entry, looked up): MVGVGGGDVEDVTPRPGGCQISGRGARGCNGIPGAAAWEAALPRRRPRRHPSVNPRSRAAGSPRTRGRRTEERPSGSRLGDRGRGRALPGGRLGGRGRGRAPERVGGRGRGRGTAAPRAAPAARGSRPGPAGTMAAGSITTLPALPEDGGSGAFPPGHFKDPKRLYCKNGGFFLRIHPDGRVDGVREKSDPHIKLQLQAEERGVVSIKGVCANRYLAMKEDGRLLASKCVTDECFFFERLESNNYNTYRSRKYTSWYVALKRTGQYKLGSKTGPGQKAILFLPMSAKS
SMILES,composite z-score [1],composite Z-score [2],composite z-score [3],composite z-score [4],composite z-score [5],composite z-score [6],composite z-score [7],composite z-score [8],composite z-score [9],composite z-score [10],composite z-score [11],composite z-score [12],composite z-score [13],composite z-score [14],composite z-score [15],composite z-score [16],z-score [17],composite z-score [18],composite z-score [19],z-score [20]
COc1ccc(CCNC(=O)[C@@]2(Sc3ccc(C)cc3)CC(=O)N(C(C)C)[C@@H]2c2ccc(CO)cc2)cc1,0.566,0.397 (inactive),-0.39,-0.124,0.7,0.239,0.0112,-0.346,-2.15,-0.277,0.8,-0.594,-0.13,-1.3,-0.616,-1.26,0.339,-0.919,-0.29,-0.424 (inactive)
CC(C)C[C@H]1NC(=O)[C@@H](C)NC(=O)[C@@]23C(=O)N[C@@H](Cc4ccccc4)C2[C@H](C)[C@@]2(C)O[C@H]2C3/C=C/C/C=C\CNC1=O (stereo not given in full),0.239,-0.162 (inactive),-0.189,-0.202,0.686,0.394,-0.0995,0.997,0.831,0.124,1.35,0.633,0.82,-0.212,0.746,0.238,-0.0228,0.754,0.532,-0.327 (inactive)
COC(=O)[C@@]1(Cc2ccccc2)[C@@H]2[C@@H](CC(=O)[C@H]2CC(=O)C(=O)N(C)C)CN1C(=O)c1ccccc1,0.579,-0.077 (inactive),-0.0288,-0.0928,0.838,2.87,0.712,-0.125,-0.641,0.596,1.33,0.577,0.434,0.601,-0.155,-0.112,1.19,-0.575,0.0553,0.558 (inactive)
CCC[C@@H]1[C@@H](Sc2ccccc2)[C@@H](C(=O)O)[C@H](c2ccc(C)cc2)N1S(=O)(=O)c1ccc(C)cc1,0.771,0.398 (inactive),0.322,-0.0794,0.594,2.65,1.39,1.33,-0.432,1.23,0.832,1.25,0.725,1.05,0.769,0.0754,-0.61,0.717,0.774,1.46 (inactive)
COC(=O)[C@@]1(CCS(=O)(=O)c2ccccc2)N=C(c2ccc(OCCCO)cc2)O[C@H]1c1ccccc1N=[N+]=[N-],0.827,-0.0127 (inactive),0.0237,0.0196,0.356,2.92,0.406,1.3,0.889,1.11,1.65,1.21,0.621,0.757,0.993,0.89,0.797,0.162,0.647,-1.93 (inactive)
COC(=O)[C@@]1(Cc2ccccc2)[C@H]2c3cc(C(=O)N4CCCC4)n(Cc4ccc(C(F)(F)F)nc4)c3C[C@H]2CN1C(=O)c1ccccc1,0.958,-0.296 (inactive),0.843,0.292,0.478,3.1,0.232,1.31,-0.873,1.16,0.472,1.28,1.23,1.06,0.778,-0.38,1.32,0.333,1.05,2.36 (inactive)
CO[C@H]1O[C@H](CO)[C@@H](OC(=O)Nc2ccccc2)[C@@H]2OC(=O)[C@H](Cc3ccccc3)C/C=C/C[C@@H](Cc3ccccc3)C(=O)O[C@@H]12,0.548,1.96 (inactive),0.177,0.371,0.559,1.28,0.597,0.921,0.152,0.628,2.3,1.13,0.473,0.718,1.29,1.74,2.27,1.33,0.588,-0.617 (inactive)
COc1ccccc1CN1C(=O)c2ccccc2[C@](Cc2ccccc2I)(C(=O)NCCCN(C)C)[C@@H]1c1ccc(CO)cc1,0.0893,-0.105 (inactive),-0.243,-0.181,0.475,1.86,2.08,1.3,0.176,1.11,0.237,1.21,0.904,0.944,0.489,0.141,-2.4,0.0523,0.0618,-0.644 (inactive)
Cc1ccc(S(=O)(=O)N2[C@@H](c3ccccc3)C(C(=O)O)=CC[C@H]2c2ccc(C#N)cc2)cc1,1.04,0.661 (inactive),-0.0647,0.0167,0.802,3.18,1.04,1.21,-0.425,0.805,1.58,1.31,0.447,0.992,0.0793,-0.413,-1.38,-0.388,1.05,0.654 (inactive)
CO[C@H]1O[C@H](CO)[C@@H](OC(=O)Nc2ccc(C(F)(F)F)cc2)[C@H](OC(=O)Nc2ccccc2-c2ccccc2)[C@H]1OC(=O)Nc1ccccc1-c1ccccc1,-0.792,0.259 (inactive),0.144,-0.0406,0.693,2.22,-0.244,1.3,-0.0407,1.2,1.7,1.26,0.735,1.04,1.27,0.686,-0.132,0.617,0.662,-0.68 (inactive)
COCC1=C([C@H](O)CCc2ccccc2)[C@H](CO)n2c(=O)n(-c3ccccc3)c(=O)n2C1,-0.442,0.0423 (inactive),-0.0014,-0.212,-0.447,-0.303,-0.469,-0.73,0.319,0.134,-0.507,-0.364,-0.044,-0.325,0.0942,1.08,-0.152,-0.0597,0.361,-1.59 (inactive)
CC(C)C[C@@H]1NC(=O)[C@@H]2C[C@H](C(=O)NCCCC[N+](C)(C)C)[C@H](c3ccc(O)cc3)N2C1=O,-0.857,0.541 (inactive),-0.0866,-0.153,0.705,0.83,0.678,1.09,1.37,1.02,2.63,0.643,-0.133,0.354,1.42,1.76,-0.694,1.67,0.479,-0.948 (inactive)
COC(=O)C1=CC(CCCO)=CC(c2ccc(CN3CCCC3)cc2)N(Cc2sc3ccccc3c2Cl)C=C1C(=O)OC (stereo not given),1.05,3.3 (inactive),0.734,0.157,0.788,2.95,0.926,1.3,0.153,1.21,3.17,1.23,0.579,1.05,0.59,0.709,4.12,0.377,1.34,-2.8 (inactive)
COc1ccc([Si](C)(C)[C@H]2[C@H](CCn3cc([C@H](O)c4ccccc4)nn3)O[C@@]3(C(=O)N(c4ccccc4)c4ccccc43)[C@@H]2C)cc1,0.121,-0.112 (inactive),-0.0879,-0.156,-0.102,-0.337,-0.075,0.0941,-0.201,0.173,0.448,-0.431,-0.4,-0.651,1.24,0.195,0.903,1.51,0.428,0.687 (inactive)
COCCOC(=O)N1C(=O)[C@@]2(c3cc(C#CC4=CCCCC4)ccc31)[C@H](C(=O)N1CCN(c3ncccn3)CC1)[C@H]1C(=O)O[C@H](c3ccccc3)[C@H](c3ccccc3)N1[C@@H]2c1ccccc1OCCO,0.768,0.0421 (inactive),0.0433,-0.0928,0.169,1.8,0.35,1.31,0.277,1.11,0.353,1.18,0.377,0.936,1.18,0.956,-1.3,0.787,0.792,-1.22 (inactive)
